Screening data as filed in PubChem.
WRN helicase inh-1 – blocks human WRN helicase; Q14191; Potency, µM (series often up to 114 µM), inactives show at the highest dose activity change, negative = inhibition, actives largely listed as inhibitors; WRN helicase unwinding, fluorescent forked duplex, kinetic; hit rate 0.46% among 360,000; note: potency is the fitted concentration of half-maximal effect; % is set by controls: 0 for no effect and ±100 for the full control effect; nearly all actives have a fitted effect of over 55% in size
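Kinetic fluorescence helicase assay: unwinding of a quenched forked DNA duplex (100 nM final) with 2 mM ATP final raises red fluorescence (525/598 nm). Compounds sat 15 min at room temperature with 20 nM WRN beforehand.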
POLB inh – inhibitors of human DNA polymerase beta; hit rate 1.3% among 340,000; Pol beta primer extension/strand displacement, fluorescence kinetic; Potency, µM (highest dose often 114 µM), for inactives: top-dose activity change, negative = inhibition, most hits filed as inhibitors; P06746; AID 485314; note: potency is the fitted concentration of half-maximal effect; % is set by controls: 0 for no effect and ±100 for the full control effect
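10 nM enzyme + cpd, 15 min RT; start with substrate 50 nM final; read 0 min and after 10 min RT. Corrected, normalized data; 4-parameter Hill curve fit.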
POLI inh – DNA polymerase iota (human) inhibition; Pol iota fluorescent replication assay, 10 min; Q9UNA4; Potency, µM (top dose mostly 115 µM), for the others: at the highest dose activity, negative = inhibition, most hits filed as inhibitors; hit rate 1% among 390,000; note: potency is the fitted concentration of half-maximal effect
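Pol iota at 10 nM preincubated 15 min with compounds at room temperature; reaction started with fluorescent substrate, 50 nM final. Fluorescence read kinetically at 0 and 10 min; buffer-only wells as negative control.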
Pol kappa inh-1 – inhibitors of human DNA polymerase kappa; Q9UBT6; purified Pol kappa, fluorescent DNA synthesis assay, 10 min; Potency, µM (series often up to 107 µM), for inactives: top-dose activity, negative = inhibition, usual class: inhibitors; hit rate 0.53% among 400,000; AID 588579; note: potency is the fitted concentration of half-maximal effect; % is set by controls: 0 for no effect and ±100 for the full control effect
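10 nM Pol kappa was preincubated with compounds for 15 min at room temperature. Reaction started with 50 nM (final) substrate. Fluorescence read kinetically at 0 and 10 min.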
PI5P4Ka inh – blocks human PI5P4K alpha kinase activity. P48426. PI5P4Kalpha enzyme, ADP-Glo luminescence, 60 min; active compounds read low. max response, %. hit rate 1.2% among 330,000. AID 652105; active = max response of -50% or lower; inconclusive = between -30% and -50%; inactive = -30% or higher; note: value at the top dose of about 77 µM; % is set by controls: 0 for no effect and ±100 for the full control effect
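qHTS, 1536-well: enzyme/substrate mix, compound by pin tool, 5 microM ATP final; RT 60 min; ADP-Glo reagents 1 (45 min) then 2 (30 min); luminescence.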
Pol eta inh-1 – DNA polymerase eta (human) inhibition; Potency, µM (doses to about 114 µM), for the others: at the top dose activity change, negative = inhibition, most hits filed as inhibitors; hit rate 1.2% among 390,000; Q9Y253; AID 588591; recombinant Pol eta, fluorescent DNA replication assay; note: potency is the fitted concentration of half-maximal effect; % is set by controls: 0 for no effect and ±100 for the full control effect
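Fluorescent replication assay: 50 nM final substrate added after a 15 min room-temperature compound preincubation with 10 nM enzyme. Signal taken at 0 min and again at 10 min.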
Pol kappa inh-2 – confirmation of human DNA polymerase kappa inhibitors; shares compounds with Pol eta inh-1; Potency, µM, usual class: inhibitors; hit rate 76% among 920; purified Pol-kappa, fluorescent strand-displacement substrate; AID 720501; note: potency is the fitted concentration of half-maximal effect
Pol eta inh-2 – confirmation of human DNA polymerase eta inhibitors; AID 720502; hit rate 64% among 2,600; Pol eta primer extension, TAMRA/BHQ fluorescence, 10 min; Potency, µM, actives largely listed as inhibitors; shares compounds with Pol eta inh-1; note: potency is the fitted concentration of half-maximal effect
WRN helicase inh-2 – confirmation of human WRN helicase inhibitors; hit rate 63% among 610; WRN helicase DNA unwinding, fluorescence kinetic; shares compounds with WRN helicase inh-1; AID 720497; Potency, µM (titrated, usually from 57.1 µM), inactives show at the top dose activity, negative = inhibition, hits mostly inhibitors; note: potency is the fitted concentration of half-maximal effect; nearly all actives have a fitted effect of over 65% in size
TO DNA binding – DNA binding via thiazole orange displacement | shares compounds with WRN helicase inh-1 | thiazole orange DNA binding displacement, fluorescence | Potency, µM (series often up to 57.1 µM), without a hit: top-dose activity change, negative = inhibition, most hits filed as inhibitors | hit rate 10% among 610;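 note: drop in dye fluorescence marks compound binding to DNA; potency is the fitted concentration of half-maximal effect; % is set by controls: 0 for no effect and ±100 for the full control effect; nearly all actives have a fitted effect of over 60% in size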
BLM helicase inh – BLM helicase inhibition, WRN selectivity check; shares compounds with WRN helicase inh-1; Recombinant BLM helicase DNA unwinding, red fluorescence; Potency, µM (highest dose often 57.1 µM), without a hit: at the highest dose activity change, negative = inhibition, usual class: inhibitors; hit rate 60% among 610; note: potency is the fitted concentration of half-maximal effect; nearly all actives have a fitted effect of over 60% in size
ADP-Glo counter – interferes with ADP-Glo detection without enzyme present; shares compounds with PI5P4Ka inh; ADP-Glo detection counter-screen, luciferase luminescence, no enzyme; Potency, µM (highest dose often 76.9 µM), for inactives: at the highest dose activity change, negative = inhibition, usual class: inhibitors; 1,100 tested, under 10 active; AID 743285
An asterisk follows results filed as active; ? = inconclusive; nt = no result shown; [ ] = remark or other dose. This is a sample that favours compounds with a hit; in the whole collection about 2.8% have one here. Unless noted, calls come from the whole dose curve; as a rule, active = well fitted curve in the direction sought with a large enough effect; inconclusive = small, poorly fitted or top-dose-only effect, or another doubt; inactive = no such curve, though single readings can be large; an effect the other way counts as inactive or inconclusive.

SMILES	WRN helicase inh-1	POLB inh	POLI inh	Pol kappa inh-1	PI5P4Ka inh	Pol eta inh-1	Pol eta inh-2	WRN helicase inh-2	TO DNA binding	BLM helicase inh	others
CC(C)(C)c1cc(C(=O)NCc2cc(F)cc3c2OCOC3)n(Cc2ccccc2)n1	-9%	?	42%	-8%	13	-16%	nt	nt	nt	nt
O=C(COC(=O)CCC(=O)c1ccc(Cl)cc1)NCc1ccco1	?	35µM*	45µM*	?	-52*	25µM*	76*	nt	nt	nt	ADP-Glo counter=0%
O=C(CSc1ncnc2nc[nH]c12)c1ccccc1	-7%	2%	5%	-5%	-5	6%	nt	nt	nt	nt
N=C1S/C(=C\c2ccc(-c3cccc(Cl)c3)o2)C(=O)N1c1nccs1	45µM*	8.9µM*	?	-43%	-63*	10µM*	?	22µM*	17µM*	7.6µM*	Pol kappa inh-2=24*
COc1cc(NS(=O)(=O)c2ccc(NC(=S)NC(=O)c3sc4cc(F)ccc4c3Cl)cc2)nc(OC)n1	?	32%	?	1%	?	45µM*	43*	22µM*	-21%	24µM*
COCc1cc(=O)n2[nH]c(-c3ccsc3-n3c(C)ccc3C)cc2n1	32µM*	32µM*	?	11µM*	-54*	10µM*	60*	nt	nt	nt	Pol kappa inh-2=30*;ADP-Glo counter=0%
COc1cc2c(NC3CCN(C)CC3)nc(N3CCCN(C)CC3)nc2cc1OCCCN(C)C	nt	nt	?	-37%	nt	nt	nt	nt	nt	nt
COc1ccc(/C=C/C(=O)O)cc1S(=O)(=O)N1CCc2ccccc2C1	-5%[11.6 µM]	?	?	-11%	?	?	?	nt	nt	nt
Cc1ccccc1OCC(=O)N/N=C/c1sc(=O)n(Cc2cccc(C(=O)O)c2)c1Cl	-30%	?	?	-18%	-3	?	?	nt	nt	nt
O=c1c(Br)ccc(Br)cc1Br	10µM*	nt	7.1µM*	-6%	-6	28µM*	?	24µM*	-20%	22µM*
CCN(CC)c1ccc2c(C)c(Cl)c(=O)oc2c1	-8%	-11%	9%	-24%	-2	0%	nt	nt	nt	nt
O=C(CSc1nc(=O)n2cc(Cl)ccc2n1)Nc1ccc2c(c1)OCCO2	?	nt	-19%	-44%	-54*	28µM*	?	nt	nt	nt	ADP-Glo counter=-4%
CCCCC1=CC2=CC(=O)C(C)(OC(=O)C3CCCC3)C(=O)C2=CO1 (stereo not drawn)	?	-29%	50µM*	79µM*	-73*	40µM*	?	nt	nt	nt	ADP-Glo counter=-9%
COCCN(C(=O)COC(=O)c1cc2c(s1)CCCC2)c1c(N)n(Cc2ccccc2)c(=O)[nH]c1=O	-16%[11.6 µM]	nt	50µM*	?	-56*	45µM*	?	nt	nt	nt	ADP-Glo counter=-3%
Cc1ccc(-c2csc(NS(=O)(=O)c3cccc(F)c3)n2)o1	32µM*	nt	?	?	-68*	25µM*	?	24µM*	-29%	?	ADP-Glo counter=2%
O=C(CSc1ncnc2sc3c(c12)CCC3)N1CCOCC1	3%[11.6 µM]	40µM*	22µM*	79µM*	-54*	35µM*	?	nt	nt	nt	ADP-Glo counter=-2%
O=S(=O)(c1ccccc1)c1cc(O)ccc1O	-15%	?	47%	2%	12	-18%	nt	nt	nt	nt
CC1C=CC(C)C(C(=O)O)C1C(=O)O (stereo not drawn)	?	5.6µM*	?	40µM*	-1	2.5µM*	5.4*	14µM*	38%	4.8µM*
CCC(C)NC(=O)C1CCC(=O)N1CCc1ccccc1 (stereo not drawn)	11%	31%	184%	-1%	-4	-7%	nt	nt	nt	nt
O=C(NCCc1ccc(Cl)cc1)C1CCN(S(=O)(=O)c2ccc3[nH]ccc3c2)CC1	nt	1%	6%	-7%[60.1 µM]	nt	-10%	nt	nt	nt	nt
CCc1ccc(CN(Cc2cn[nH]c2-c2ccc(OC)cc2)C(=O)Nc2ccc(Br)cc2)cc1	nt	4%	18%	-21%	nt	-16%	nt	nt	nt	nt
COc1ccc2cc(CNCCOCCOCCNCc3ccc4cc(OC)ccc4c3)ccc2c1	?	nt	8%	-17%	-6	-29%	nt	nt	nt	nt
COC/C=C/C1=CC2=CC(=O)C(C)(OC(=O)c3cnc4ccccc4n3)C(=O)C2=CN1C1CCCCC1 (stereo not drawn)	nt	-18%	nt	nt	nt	nt	nt	nt	nt	nt
COc1cc(/C=C2\C=Cc3ccccc32)cc(OC)c1OC	nt	nt	21%	-9%	nt	nt	nt	nt	nt	nt
COc1ccc(CNC(=O)COC(=O)c2cc(C)nc3ccccc23)cc1	-27%	nt	16%	-10%	-10	1%	nt	nt	nt	nt
SMILES	WRN helicase inh-1	POLB inh	POLI inh	Pol kappa inh-1	PI5P4Ka inh	Pol eta inh-1	Pol eta inh-2	WRN helicase inh-2	TO DNA binding	BLM helicase inh	others
OC[C@H]1O[C@H](n2cnc3c(N[C@H]4CCC[C@@H]4O)ncnc32)[C@H](O)[C@@H]1O	nt	nt	nt	-11%[60.1 µM]	nt	nt	nt	nt	nt	nt
O=C(CN1C(=O)S/C(=C\c2cccs2)C1=O)Nc1ccc(C(=O)O)c(O)c1	-5%	-19%	-10%	-1%	?	?	nt	nt	nt	nt
Cc1cc(O)c(Oc2cc(C)cc(O)c2O)c(O)c1	28µM*	3.5µM*	40µM*	22µM*	?	22µM*	38*	19µM*	-7%	22µM*
COc1ccc(C2=CC3=C(Br)C(=O)C(C)(OC(=O)c4cccs4)C(=O)C3=CO2)cc1 (stereo not drawn)	?	nt	?	?	-70*	40µM*	?	nt	nt	nt	ADP-Glo counter=3%
CCOc1ccc(NC(=O)CSc2nnc(C3CC3)n2C2CC2)cc1	1%	nt	21%	-12%	2	-29%	nt	nt	nt	nt
COc1ccc(-c2cn3cccnc3n2)cc1NC(=O)Nc1cc(C)ccc1C	nt	-15%	?	-13%	nt	79µM*	?	15µM*	-8%	6.8µM*	Pol kappa inh-2=15*
O=C(O)CN1C(=O)/C(=C\C(Br)=C\c2ccccc2)SC1=S	?	?	?	?	-28	8.9µM*	24*	22µM*	-7%	22µM*
